For some assays here: Results with a measured potency or affinity are listed apart.
Columns and labels:
Design in all cases: scale not given: direction of the effect not stated beside the values
[1] = biological target: Protein translocase subunit SecA (Escherichia coli (strain K12)) (UniProt P10408); test: Assay to Identify E. coli SecA ATPase Inhibitors; format: functional; settings: 30 µM
[2] = biological target: T1, Ubiquitin-activating enzyme e1, putative (Leishmania donovani (strain BPK282A1)) (UniProt E9BSI1); test: Leishmania donovani Ubiquitin Activating Enzyme (LdE1); format: functional; settings: 30 µM
T1 sequence (whole entry): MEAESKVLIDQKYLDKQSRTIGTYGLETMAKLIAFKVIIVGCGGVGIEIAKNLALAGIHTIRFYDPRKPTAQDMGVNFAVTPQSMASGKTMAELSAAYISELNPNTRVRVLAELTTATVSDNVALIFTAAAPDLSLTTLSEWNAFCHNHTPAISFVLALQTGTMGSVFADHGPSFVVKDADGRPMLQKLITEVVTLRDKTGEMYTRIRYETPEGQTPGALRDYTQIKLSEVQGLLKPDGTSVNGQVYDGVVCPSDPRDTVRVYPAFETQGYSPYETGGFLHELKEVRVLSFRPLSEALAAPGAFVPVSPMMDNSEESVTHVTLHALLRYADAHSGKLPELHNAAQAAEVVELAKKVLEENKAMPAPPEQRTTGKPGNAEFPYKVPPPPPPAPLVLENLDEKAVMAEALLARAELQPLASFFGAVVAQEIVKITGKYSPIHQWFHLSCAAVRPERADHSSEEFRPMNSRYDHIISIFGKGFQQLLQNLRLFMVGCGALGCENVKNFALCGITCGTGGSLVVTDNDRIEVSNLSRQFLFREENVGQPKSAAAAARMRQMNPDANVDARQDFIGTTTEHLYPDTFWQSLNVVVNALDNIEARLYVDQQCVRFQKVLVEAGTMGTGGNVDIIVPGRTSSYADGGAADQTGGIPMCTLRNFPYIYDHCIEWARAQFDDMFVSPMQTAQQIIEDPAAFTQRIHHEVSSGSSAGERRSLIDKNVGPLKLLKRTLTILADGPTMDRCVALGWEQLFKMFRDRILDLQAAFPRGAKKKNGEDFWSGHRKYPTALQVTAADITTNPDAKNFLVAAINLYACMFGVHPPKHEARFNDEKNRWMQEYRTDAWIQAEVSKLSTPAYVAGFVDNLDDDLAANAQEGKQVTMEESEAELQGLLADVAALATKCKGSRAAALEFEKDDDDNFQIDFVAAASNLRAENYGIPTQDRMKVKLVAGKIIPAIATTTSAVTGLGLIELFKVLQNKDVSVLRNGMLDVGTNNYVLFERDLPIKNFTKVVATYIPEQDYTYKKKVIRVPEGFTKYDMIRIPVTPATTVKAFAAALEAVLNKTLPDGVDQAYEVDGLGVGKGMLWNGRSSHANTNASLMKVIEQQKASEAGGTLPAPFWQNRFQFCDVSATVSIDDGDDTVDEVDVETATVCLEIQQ

[3] = biological target: Sialic acid-binding Ig-like lectin 9 (Homo sapiens) (UniProt Q9Y336); test: Hs-Siglec9 ALPHAscreen SOP 20170721; settings: 10 µM
Sequence of Sialic acid-binding Ig-like lectin 9 (Homo sapiens) (Q9Y336 whole entry): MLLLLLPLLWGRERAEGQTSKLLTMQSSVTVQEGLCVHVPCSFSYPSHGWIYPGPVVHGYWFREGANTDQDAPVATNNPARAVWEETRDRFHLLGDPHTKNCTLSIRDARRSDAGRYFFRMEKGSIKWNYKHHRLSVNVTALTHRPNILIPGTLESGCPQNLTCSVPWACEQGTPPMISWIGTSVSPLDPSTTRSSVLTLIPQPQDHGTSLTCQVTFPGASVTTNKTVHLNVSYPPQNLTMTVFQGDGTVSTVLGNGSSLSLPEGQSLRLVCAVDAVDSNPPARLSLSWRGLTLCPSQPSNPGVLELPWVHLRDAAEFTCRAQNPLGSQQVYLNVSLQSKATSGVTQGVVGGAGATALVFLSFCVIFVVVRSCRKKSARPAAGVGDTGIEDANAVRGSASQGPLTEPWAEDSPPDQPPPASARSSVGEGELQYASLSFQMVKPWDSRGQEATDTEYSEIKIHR

Trypanosoma cruzi = test: Trypanosoma cruzi phosphomannomutase and mannose-1-phosphate guanylyltransferase assay; format: functional; settings: 10 µM
[4] = biological target: T2, Arginase-2, mitochondrial (Homo sapiens) (UniProt P78540); test: in vitro enzyme assay to detect the production of urea directly proportional to the activity of Arginase II; format: functional; settings: 33.3 µM; further: in the data most compounds retested in dose-response had high values
T2 sequence (whole entry): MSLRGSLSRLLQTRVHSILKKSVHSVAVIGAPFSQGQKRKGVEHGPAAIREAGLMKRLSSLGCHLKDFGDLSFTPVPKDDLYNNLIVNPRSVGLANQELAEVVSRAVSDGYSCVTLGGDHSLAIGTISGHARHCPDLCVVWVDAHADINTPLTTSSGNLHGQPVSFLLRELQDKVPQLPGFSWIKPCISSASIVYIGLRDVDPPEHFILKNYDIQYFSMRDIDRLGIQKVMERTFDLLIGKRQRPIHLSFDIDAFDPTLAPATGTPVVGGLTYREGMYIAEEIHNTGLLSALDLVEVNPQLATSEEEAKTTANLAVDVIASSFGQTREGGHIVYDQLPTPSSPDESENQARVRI

[5] = biological target: T3, Proteasome subunit beta (Trypanosoma cruzi) (UniProt O96673); test: Trypanosoma cruzi proteasome chymotrypsin-like activity (TcProtChymo) assay.; further: in the data most compounds retested in dose-response had high values; format: functional; settings: 9.37 µM
T3 sequence (whole entry): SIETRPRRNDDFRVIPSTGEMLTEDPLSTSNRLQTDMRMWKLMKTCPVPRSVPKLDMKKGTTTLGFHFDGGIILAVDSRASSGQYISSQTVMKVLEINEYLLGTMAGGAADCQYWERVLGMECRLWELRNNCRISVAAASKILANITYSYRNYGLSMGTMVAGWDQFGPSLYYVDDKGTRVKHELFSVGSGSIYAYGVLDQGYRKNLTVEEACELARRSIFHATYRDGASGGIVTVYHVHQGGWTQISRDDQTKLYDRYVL

Homo sapiens = organism: Homo sapiens; test: To identify inhibition of the IFN signalling (Jak-Stat) pathway via expression of an eGFP reporter gene under the control of an IFN-stimulated response element (ISRE) containing MxA promoter.; format: functional; settings: 30 µM
[6] = biological target: T4, Tyrosyl-tRNA synthetase, putative (Trypanosoma cruzi (strain CL Brener)) (UniProt Q4DSP6); test: Trypanosoma cruzi tyrosyl tRNA synthetase (TcYRS) _High Tyrosine SOP; format: functional; settings: 30 µM; further: in the data most compounds retested in dose-response had high values
T4 sequence (whole entry): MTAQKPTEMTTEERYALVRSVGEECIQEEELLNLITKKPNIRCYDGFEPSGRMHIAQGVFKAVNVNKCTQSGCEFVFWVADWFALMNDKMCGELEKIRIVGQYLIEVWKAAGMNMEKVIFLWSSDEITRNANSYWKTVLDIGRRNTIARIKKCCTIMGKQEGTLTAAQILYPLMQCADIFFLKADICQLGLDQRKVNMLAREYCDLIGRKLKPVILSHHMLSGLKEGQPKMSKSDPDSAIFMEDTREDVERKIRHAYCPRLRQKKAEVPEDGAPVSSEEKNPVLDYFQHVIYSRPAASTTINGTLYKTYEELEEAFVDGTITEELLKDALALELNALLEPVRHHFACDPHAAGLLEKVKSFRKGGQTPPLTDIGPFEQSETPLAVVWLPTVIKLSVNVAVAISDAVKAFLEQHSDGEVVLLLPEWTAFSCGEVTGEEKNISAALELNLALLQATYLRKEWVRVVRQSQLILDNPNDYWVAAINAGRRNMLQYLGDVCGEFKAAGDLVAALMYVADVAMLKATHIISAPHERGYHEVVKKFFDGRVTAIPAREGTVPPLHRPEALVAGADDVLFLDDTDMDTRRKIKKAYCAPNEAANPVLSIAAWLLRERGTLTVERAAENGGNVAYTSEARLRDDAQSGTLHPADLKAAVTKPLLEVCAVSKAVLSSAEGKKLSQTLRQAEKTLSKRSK

[7] = biological target: T4, Tyrosyl-tRNA synthetase, putative (Trypanosoma cruzi (strain CL Brener)); test: Trypanosoma cruzi tyrosyl tRNA synthetase (TcYRS) SOP; format: functional; settings: 30 µM
[8] = biological target: Chromo domain-containing protein 1 (Saccharomyces cerevisiae (strain ATCC 204508 / S288c) (Baker's yeast)) (UniProt P32657); test: ScCHD-1 Enzyme Inhibition Assay; format: functional; settings: 30 µM; further: in the data most compounds retested in dose-response had high values
Sequence of Chromo domain-containing protein 1 (Saccharomyces cerevisiae (strain ATCC 204508 / S288c) (Baker's yeast)) (P32657 whole entry, the tested form may be a part): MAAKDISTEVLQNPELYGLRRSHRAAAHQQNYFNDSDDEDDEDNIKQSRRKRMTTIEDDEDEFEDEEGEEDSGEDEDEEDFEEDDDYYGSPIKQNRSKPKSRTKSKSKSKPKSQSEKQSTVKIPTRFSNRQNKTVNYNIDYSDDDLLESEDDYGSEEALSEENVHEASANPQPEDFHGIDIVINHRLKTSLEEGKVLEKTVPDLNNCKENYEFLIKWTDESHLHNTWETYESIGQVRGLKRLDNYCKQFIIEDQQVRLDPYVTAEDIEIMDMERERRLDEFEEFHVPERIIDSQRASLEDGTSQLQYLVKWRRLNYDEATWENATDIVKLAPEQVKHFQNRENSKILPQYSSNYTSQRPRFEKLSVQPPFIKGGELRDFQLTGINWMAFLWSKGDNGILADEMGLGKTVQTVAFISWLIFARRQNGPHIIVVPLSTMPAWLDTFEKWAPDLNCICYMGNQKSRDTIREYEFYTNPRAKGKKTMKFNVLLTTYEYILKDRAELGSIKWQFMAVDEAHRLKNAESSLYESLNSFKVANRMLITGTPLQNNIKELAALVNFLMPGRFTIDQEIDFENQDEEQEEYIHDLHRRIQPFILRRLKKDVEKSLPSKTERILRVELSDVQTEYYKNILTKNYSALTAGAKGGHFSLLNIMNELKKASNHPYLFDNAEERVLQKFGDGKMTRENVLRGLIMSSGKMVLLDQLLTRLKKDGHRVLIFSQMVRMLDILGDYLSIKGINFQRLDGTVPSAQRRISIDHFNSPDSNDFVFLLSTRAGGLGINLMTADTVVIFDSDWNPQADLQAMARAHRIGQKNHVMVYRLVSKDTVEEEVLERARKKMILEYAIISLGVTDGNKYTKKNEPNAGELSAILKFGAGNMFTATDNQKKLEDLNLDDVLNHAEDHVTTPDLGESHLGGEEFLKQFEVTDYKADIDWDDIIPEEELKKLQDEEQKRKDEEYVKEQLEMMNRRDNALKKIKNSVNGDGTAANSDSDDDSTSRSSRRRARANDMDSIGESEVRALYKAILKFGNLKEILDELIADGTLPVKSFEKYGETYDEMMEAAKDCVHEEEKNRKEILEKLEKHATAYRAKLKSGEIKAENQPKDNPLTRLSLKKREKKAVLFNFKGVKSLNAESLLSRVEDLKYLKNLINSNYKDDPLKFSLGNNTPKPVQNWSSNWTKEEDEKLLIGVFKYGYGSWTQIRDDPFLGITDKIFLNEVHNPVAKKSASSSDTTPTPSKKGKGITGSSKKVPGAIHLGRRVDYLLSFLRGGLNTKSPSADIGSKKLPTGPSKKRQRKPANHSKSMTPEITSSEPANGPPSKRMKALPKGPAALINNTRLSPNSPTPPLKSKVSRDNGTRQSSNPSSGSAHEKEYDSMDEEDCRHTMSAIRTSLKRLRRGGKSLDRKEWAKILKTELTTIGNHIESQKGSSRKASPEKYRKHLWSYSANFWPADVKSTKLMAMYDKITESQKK

[9] = biological target: AMP-activated protein kinase, AMPK (Homo sapiens) (UniProt P54646+O43741+P54619+Q9UGJ0+Q9Y478+Q13131+Q9UGI9); test: AMP-dependent Kinase enzyme assay. An in vitro enzyme assay that detects ADP turnover that is directly proportional to AMPK activity. This uses naive AMPK that is activated during the assay with MK-8722; format: functional; settings: 30 µM

Sequence of Protein translocase subunit SecA (Escherichia coli (strain K12)) (P10408 whole entry): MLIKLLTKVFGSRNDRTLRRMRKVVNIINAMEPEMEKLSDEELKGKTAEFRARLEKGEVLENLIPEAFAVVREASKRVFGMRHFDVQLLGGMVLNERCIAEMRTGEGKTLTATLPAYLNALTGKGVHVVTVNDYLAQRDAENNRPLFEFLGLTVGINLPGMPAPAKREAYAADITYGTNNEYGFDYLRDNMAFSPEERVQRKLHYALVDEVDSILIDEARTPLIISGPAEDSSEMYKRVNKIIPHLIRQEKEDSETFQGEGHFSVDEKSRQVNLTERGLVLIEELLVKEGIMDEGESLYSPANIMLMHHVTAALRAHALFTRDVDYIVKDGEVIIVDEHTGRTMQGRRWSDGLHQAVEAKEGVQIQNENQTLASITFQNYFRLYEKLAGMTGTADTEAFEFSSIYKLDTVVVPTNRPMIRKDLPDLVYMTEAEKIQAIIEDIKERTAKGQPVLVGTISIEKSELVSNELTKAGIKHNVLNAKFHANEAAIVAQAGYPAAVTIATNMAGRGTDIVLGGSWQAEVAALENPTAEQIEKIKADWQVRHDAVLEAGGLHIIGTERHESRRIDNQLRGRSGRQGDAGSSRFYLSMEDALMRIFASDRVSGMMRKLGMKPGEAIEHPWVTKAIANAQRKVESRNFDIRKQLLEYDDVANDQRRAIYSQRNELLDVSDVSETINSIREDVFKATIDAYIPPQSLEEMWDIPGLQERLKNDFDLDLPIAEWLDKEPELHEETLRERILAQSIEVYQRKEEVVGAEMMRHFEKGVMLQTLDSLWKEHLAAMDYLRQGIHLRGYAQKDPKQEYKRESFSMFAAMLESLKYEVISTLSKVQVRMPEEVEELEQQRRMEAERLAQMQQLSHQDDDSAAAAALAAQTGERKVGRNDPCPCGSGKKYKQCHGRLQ

| SMILES | Percent Effect [1] | Percent Effect [2] | Percent Effect [3] | Percent Effect (Trypanosoma cruzi) | Percent Effect [4] | Percent Effect [5] | Percent Effect (Homo sapiens) | Percent Effect [6] | Percent Effect [7] | Percent Effect [8] | Percent Effect [9] |
| --- | --- | --- | --- | --- | --- | --- | --- | --- | --- | --- | --- |
| Cc1ccc(OCC(O)CN2CCC(Cn3cccn3)CC2)cc1 (stereo unspecified) | -0.525% | 7.79% | 7.42% | 0.373% | 4.3% | 7.89% | -3.3% | 10.8% | 23.5% | -5.78% |  |
| COc1ncc(C2CC(=O)NCc3nc4ccccn4c32)cn1 (stereo unspecified) | -5.62% | 5.41% | 1.68% | -1.46% | 1.75% | 6.34% | 3.05% | 7.98% | 14.6% | -1.5% |  |
| Cn1cnc2c1CCN(Cc1cccc(C(N)=O)c1)C2 | -3.09% | 7.69% | 3.32% | 0.657% | 2.87% | -3.67% | 7.29% | -0.478% | 13.2% | 4.07% |  |
| Fc1ccc(CN2CCC(c3n[nH]c4ncccc34)CC2)cc1F | -7.07% | 4% | -2.28% | -6.11% | -0.885% | 3.94% | 16.9% | -4.23% | -5% | -26.5% |  |
| CCc1ncc(C(=O)N2CCOCC2c2c(C)n[nH]c2C)s1 (stereo unspecified) | -0.434% | 10.3% | -1.82% | 7.23% | 0.41% | 1.11% | -6.48% | -0.478% | 8.43% | -1.09% |  |
| CN(C)c1ccc(C(=O)N2CCN(Cc3cscn3)CC2)cc1F | 0.885% | 13% | 8.14% | 1.31% | 3.07% | 9.12% | -8.07% | -10.8% | 23.5% | -2.52% |  |
| CN(Cc1ccco1)[C@@H]1CN(Cc2ccc(F)cc2)C[C@@H]2CCCO[C@@H]21 | -5.51% | 9.09% | -4.8% | -5.16% | -6.48% | 15.4% | -5.78% | 3.68% | 12.8% | -3.55% |  |
| O=C(N1CCC(Nc2cccnn2)CC1)C1(c2ccc(F)cc2)CC1 | -2.8% | 7.79% | 9.36% | -1.68% | -2.25% | 1.4% | 10.5% | 4.9% | 9.41% | -1.2% |  |
| FC(F)(F)Cn1ccnc1CN1CCCC1c1noc(C2CC2)n1 (stereo unspecified) | 0.298% | 10.7% | -5.86% | -3.01% | -4.43% | 15.7% | 16.6% | 4.74% | 15.4% | -9.44% |  |
| Cc1cccc(N2CCN(C(=O)Nc3cnn(CC(N)=O)c3)CC2)c1 | 0.381% | 20.5% | -9.92% | 5.73% | 6.56% | 1.28% | -6.7% | 4.31% | 25.3% | -4.54% |  |
| Cn1ncc(NCc2cc(F)cc(F)c2)c(Cl)c1=O | -3.8% | 13.3% | -5.81% | -3.01% | -10.6% | 7.55% | 37.7% | 4.74% | 10.3% | -11.4% |  |
| CC(C)N(C)C(=O)CN1CCCC(c2ccc(C(=O)O)cc2)C1 (stereo unspecified) | -2.28% | 18.9% | -0.275% | 0.485% | -66.1% | 12.3% | 29.1% | 5.85% | 19.5% | -6.15% |  |
| CCc1nnc(CN2CCCC(c3cc(C(F)(F)F)[nH]n3)C2)o1 (stereo unspecified) | -0.463% | 0% | -0.304% | -4.22% | 3.1% | 15.3% | -7.26% | 1.58% | -2.56% | -3.78% |  |
| O=c1cc(Cn2cncn2)nc2n1CCCN(CC1CC1)C2 | -4.98% | 11.7% | -1.33% | 1.27% | -1.22% | 9.09% | -6.93% | 3.68% | 5.13% | -4.01% |  |
| Cc1ccc(-c2nc(CN3CCCC(Cn4cncn4)C3)no2)cc1 (stereo unspecified) | -6.21% | -2.6% | 0.0125% | -0.373% | -3.48% | 0.351% | 25.7% | 1.96% | 0% | 9.47% |  |
| CC(C)Oc1ncccc1CNC(=O)c1ccco1 | -4.42% | 16% | 0.422% | 0.402% | 5.32% | 13.5% | 7.02% | 5.79% | 17.9% | -8.28% |  |
| O=C1CC2(CCN(S(=O)(=O)c3cccs3)C2)CN1c1ccccc1 (stereo unspecified) | -4.36% | 9.09% | 0.409% | -2.81% | 3.65% | 2.83% | 8.75% | -1.93% | -2.5% | -2.17% |  |
| CCn1cc(-c2cc(C(=O)N3CCOCC3)c3cc(Cl)ccc3n2)cn1 |  |  |  |  |  |  |  |  |  |  | 11.8% |
| CCCc1n[nH]cc1C(=O)N1CCC(c2nccn2CCOC)CC1 | -7.31% | 16.2% | 21.9% | 8.44% | 20.6% | 7.19% | 11% | 5.85% | 12.2% | 20.9% |  |
| CCc1[nH]ncc1C(=O)N1CCCC(n2nc(C)nc2C)C1 (stereo unspecified) | -6.31% | 2.56% | -8.9% | 11.9% | -1.23% | 2.82% | 7.13% | 0.478% | 8.43% | -10.4% |  |
| CN(CC(=O)N1CCCN(Cc2cscn2)CC1)c1cnccn1 | 0.471% | -18.2% | 7.79% | -4.29% | -3.07% | 0.351% | 9.75% | 0% | 4.71% | 5.41% |  |
| Cn1ncc2c1NC(=O)CC2c1ccc(O)cc1 (stereo unspecified) | -7.41% | 0% | -2.98% | -8.63% | -6.64% | 11.3% | 30.7% | 0.532% | 4.88% | -4.05% |  |
| CC(C)c1nnc2n1CCN(C(=O)c1ccc3cc[nH]c3c1)C2 | -6.11% | 10.7% | 4.04% | -1.61% | 2.66% | 1.27% | 6.35% | 5.79% | 12.8% | -9.74% |  |

— ChEMBL document CHEMBL3988442, “University of Dundee, Small-Polar-MMV Screening Library” (2021)
